Experiment [1] can be described thus: survival rescue of mitochondrial mutant cells in low glucose, primary screen, MELAS cybrids, Rieske KO mouse fibroblasts, CellTiter-Glo (AID 1508586;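 active means mean z-score across replicates of 1.96 or higher in either the MELAS or the Rieske mutant cell line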;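 further: z relative to plate mean and SD of compound and empty wells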).
A short description of experiment [2]: viability rescue of complex I mutant cybrids, primary screen, cell-based, galactose medium, ATP luminescence (AID 1645843;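 active means z-score of at least 1.8 in each of two replicates, scored against plate mean and spread of sample wells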;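 further: positive z means more ATP and so rescue of galactose-driven cybrid death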). The settings on record: complex I mutant cybrid cells, 72 h, stronger effect = higher value.
Experiment [3] is described as follows: ovarian cancer cell viability with rucaparib, profiling panel, oncology-focused library, rucaparib conditional (AID 1508598). The settings on record: patient-derived ovarian cancer cells, CellTiter-Glo viability, 144 h, stronger effect = lower value.
The nature of experiment [4]: kinase inhibitors against Plasmodium liver-stage infection, cell-based, known kinase inhibitor set, luminescence, hepatoma host viability (AID 624392; call rule not given here;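 further: infected cells incubated roughly two days before readout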). The settings on record: Plasmodium liver stage in hepatoma cells, luciferase luminescence, concentration not given here; liver cell % of control: measured here: host liver cell viability; parasite % of control: stronger effect = lower value.

Experiment [5] in a line: modulators of glucocorticoid suppression of NF-kB, cell-based, luciferase, IL-1B stimulus, dexamethasone (AID 624486; call rule not given here;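 on percent of negative control (+Dex): 100% = mean signal of vehicle control wells on the plate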). Conditions: NF-kB luciferase reporter, IL-1B + dexamethasone, luminescence; percent of negative control (+Dex): actives lie on both sides, concentration not given here; z-score: measured here: IL-1B alone, no Dex.
Experiment [6] is described as follows: kinase inhibitors altering Pseudomonas killing of worms, whole organism (AID 651566; call rule not given here;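 further: tested at 14 µM; sign flipped so higher z means a lower ratio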). The settings on record: C. elegans killed by P. aeruginosa, survival ratio.
Experiment [7] is described as follows: activators of macrophage pro-inflammatory response, cell-based, murine, luminescence (AID 652131; call rule not given here). The settings on record: murine macrophage pro-inflammatory reporter, stronger effect = higher value.
[8] abbreviates: MELAS cybrid survival, CellTiter-Glo 48 h, stronger effect = higher value.
The mark [9] stands for this setting: Rieske KO mouse fibroblast survival, CellTiter-Glo 72 h.
The mark [10] stands for this setting: at 0.000305 µM, OCI-C5x cells, with rucaparib 10 µM, 100% = cells with rucaparib alone.
[11] abbreviates: at 0.000305 µM, OCI-C5x cells, without rucaparib.
Setting [12] is: at 0.000305 µM, OCI-P5x cells, with rucaparib 20 µM, 100% = cells with rucaparib alone.
[13] abbreviates: at 0.000305 µM, OCI-P5x cells, without rucaparib.
[14] abbreviates: at 0.00122 µM, OCI-C5x cells, with rucaparib 10 µM, 100% = cells with rucaparib alone.
[15] abbreviates: at 0.00122 µM, OCI-C5x cells, without rucaparib.
Where [16] appears, read: at 0.00122 µM, OCI-P5x cells, with rucaparib 20 µM, 100% = cells with rucaparib alone.
The mark [17] stands for this setting: at 0.00122 µM, OCI-P5x cells, without rucaparib.
Where [18] appears, read: at 0.00488 µM, OCI-C5x cells, with rucaparib 10 µM, 100% = cells with rucaparib alone.
Setting [19] is: at 0.00488 µM, OCI-C5x cells, without rucaparib.
[20] abbreviates: at 0.00488 µM, OCI-P5x cells, with rucaparib 20 µM, 100% = cells with rucaparib alone.
The mark [21] stands for this setting: at 0.00488 µM, OCI-P5x cells, without rucaparib.
Setting [22] is: at 0.0195 µM, OCI-C5x cells, with rucaparib 10 µM, 100% = cells with rucaparib alone.
Setting [23] is: at 0.0195 µM, OCI-C5x cells, without rucaparib.
Setting [24] is: at 0.0195 µM, OCI-P5x cells, with rucaparib 20 µM, 100% = cells with rucaparib alone.
The mark [25] stands for this setting: at 0.0195 µM, OCI-P5x cells, without rucaparib.
[26] abbreviates: at 0.0781 µM, OCI-C5x cells, with rucaparib 10 µM, 100% = cells with rucaparib alone.
Setting [27] is: at 0.0781 µM, OCI-C5x cells, without rucaparib.
Where [28] appears, read: at 0.0781 µM, OCI-P5x cells, with rucaparib 20 µM, 100% = cells with rucaparib alone.
[29] abbreviates: at 0.0781 µM, OCI-P5x cells, without rucaparib.
Setting [30] is: at 0.313 µM, OCI-C5x cells, with rucaparib 10 µM, 100% = cells with rucaparib alone.
Setting [31] is: at 0.313 µM, OCI-C5x cells, without rucaparib.
[32] abbreviates: at 0.313 µM, OCI-P5x cells, with rucaparib 20 µM, 100% = cells with rucaparib alone.
[33] abbreviates: at 0.313 µM, OCI-P5x cells, without rucaparib.
The mark [34] stands for this setting: at 1.25 µM, OCI-C5x cells, with rucaparib 10 µM, 100% = cells with rucaparib alone.
Where [35] appears, read: at 1.25 µM, OCI-C5x cells, without rucaparib.
The mark [36] stands for this setting: at 1.25 µM, OCI-P5x cells, with rucaparib 20 µM, 100% = cells with rucaparib alone.
Where [37] appears, read: at 1.25 µM, OCI-P5x cells, without rucaparib.
Where [38] appears, read: at 5 µM, OCI-C5x cells, with rucaparib 10 µM, 100% = cells with rucaparib alone.
[39] abbreviates: at 5 µM, OCI-C5x cells, without rucaparib.
Setting [40] is: at 5 µM, OCI-P5x cells, with rucaparib 20 µM, 100% = cells with rucaparib alone.
Where [41] appears, read: at 5 µM, OCI-P5x cells, without rucaparib.

Active and inactive are the calls of the source.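 How the source made its calls, unless noted: active means normalized viability below 100% at a tested concentration; inactive means the rest.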

On to `Cn1nc(C(=O)N2CCCCC2)c2c1CCC(NCC1(c3ccccc3)CCOCC1)C2` (stereo not given), for which the z-score in experiment [1] (setting [8]) was 0.135 (inactive); in experiment [1] (setting [9]), 0.153; in experiment [2] it was -0.59 (inactive).
For `Cc1[nH]c(C=C2C(=O)Nc3ccc(S(=O)(=O)Cc4c(Cl)cccc4Cl)cc32)c(C)c1C(=O)N1CCC[C@@H]1CN1CCCC1`, the viability was 124% (inactive) in experiment [3] (setting [10]); 124% (inactive) in experiment [3] (setting [11]); 74% (active) in experiment [3] (setting [12]); 47.4% (active) in experiment [3] (setting [13]); 122% (inactive) in experiment [3] (setting [14]); 115% (inactive) in experiment [3] (setting [15]). Besides, the viability in experiment [3] (setting [16]) is 87.5% (active); in experiment [3] (setting [17]) it was 57.1% (active); in experiment [3] (setting [18]), 116% (inactive); in experiment [3] (setting [19]), 121% (inactive); in experiment [3] (setting [20]) it was 105% (inactive); in experiment [3] (setting [21]), 101% (inactive). In addition, the viability is 107% (inactive) in experiment [3] (setting [22]); 111% (inactive) in experiment [3] (setting [23]); 93.6% (active) in experiment [3] (setting [24]); 91.6% (active) in experiment [3] (setting [25]); 106% (inactive) in experiment [3] (setting [26]); 113% (inactive) in experiment [3] (setting [27]). For the same compound, the viability in experiment [3] (setting [28]) was 96% (active); in experiment [3] (setting [29]) it was 89.5% (active); in experiment [3] (setting [30]) it was 123% (inactive); in experiment [3] (setting [31]), 110% (inactive); in experiment [3] (setting [32]) it was 93% (active); in experiment [3] (setting [33]) it was 94.4% (active). Further, the viability is 122% (inactive) in experiment [3] (setting [34]); 136% (inactive) in experiment [3] (setting [35]); 90.6% (active) in experiment [3] (setting [36]); 87% (active) in experiment [3] (setting [37]); 109% (inactive) in experiment [3] (setting [38]); 116% (inactive) in experiment [3] (setting [39]). Further, the viability in experiment [3] (setting [40]) is 1.25% (active); in experiment [3] (setting [41]), 52.5% (active).
Turning to `COCCCNC(=O)c1nn(C)c2c1CN(C(=O)Cc1c(C)[nH]c3c(F)cccc13)CC2`, the z-score is -0.326 (inactive) in experiment [1] (setting [8]), -0.829 in experiment [1] (setting [9]) and 0.99 (inactive) in experiment [2].
As to `Nc1nonc1-c1nc2cnccc2n1C1CC1`, in experiment [4], the liver cell % of control was determined as 86.3%. Also, in experiment [4], the parasite % of control is 247% (inactive). The percent of negative control (+Dex) in experiment [5] was 45% (active). In addition, the z-score in experiment [5] was -5.63; in experiment [6], -0.345 (inactive); in experiment [7], -0.857 (inactive); in experiment [1] (setting [8]), -0.391 (inactive); in experiment [1] (setting [9]) it was -0.585.
As to `c1ccc(Cn2c(-c3ccc(OC[C@H](C4CCNCC4)n4c(-c5ccccc5)nc5ccccc54)cc3)nc3ccccc32)cc1`, the viability in experiment [3] (setting [10]) was 117% (inactive); in experiment [3] (setting [11]) it was 110% (inactive); in experiment [3] (setting [12]), 90.3% (active); in experiment [3] (setting [13]) it was 96.7% (active); in experiment [3] (setting [14]) it was 123% (inactive); in experiment [3] (setting [15]), 125% (inactive). Besides, the viability was 98.1% (active) in experiment [3] (setting [16]); 99.5% (active) in experiment [3] (setting [17]); 125% (inactive) in experiment [3] (setting [18]); 126% (inactive) in experiment [3] (setting [19]); 99.2% (active) in experiment [3] (setting [20]); 101% (inactive) in experiment [3] (setting [21]). For the same compound, the viability in experiment [3] (setting [22]) is 121% (inactive); in experiment [3] (setting [23]) it was 107% (inactive); in experiment [3] (setting [24]), 96.1% (active); in experiment [3] (setting [25]) it was 106% (inactive); in experiment [3] (setting [26]) it was 110% (inactive); in experiment [3] (setting [27]), 117% (inactive). The viability is 95.8% (active) in experiment [3] (setting [28]); 105% (inactive) in experiment [3] (setting [29]); 118% (inactive) in experiment [3] (setting [30]); 120% (inactive) in experiment [3] (setting [31]); 105% (inactive) in experiment [3] (setting [32]); 109% (inactive) in experiment [3] (setting [33]). Moreover, the viability in experiment [3] (setting [34]) is 130% (inactive); in experiment [3] (setting [35]), 131% (inactive); in experiment [3] (setting [36]), 33.8% (active); in experiment [3] (setting [37]) it was 102% (inactive); in experiment [3] (setting [38]), 1.56% (active); in experiment [3] (setting [39]), 3.14% (active). For the same compound, the viability in experiment [3] (setting [40]) is 1.07% (active); in experiment [3] (setting [41]), 1.44% (active).
Consider `CC1=C(/C=C/C(C)=C\C=C\C(C)=C/C(=O)O)C(C)(C)CCC1`, for which the viability in experiment [3] (setting [10]) is 112% (inactive); in experiment [3] (setting [11]), 108% (inactive); in experiment [3] (setting [12]) it was 94.7% (active); in experiment [3] (setting [13]), 87.1% (active); in experiment [3] (setting [14]), 115% (inactive); in experiment [3] (setting [15]), 105% (inactive). In addition, the viability in experiment [3] (setting [16]) was 78.9% (active); in experiment [3] (setting [17]), 65.9% (active); in experiment [3] (setting [18]), 111% (inactive); in experiment [3] (setting [19]), 109% (inactive); in experiment [3] (setting [20]), 81.7% (active); in experiment [3] (setting [21]), 101% (inactive). Further, the viability in experiment [3] (setting [22]) was 103% (inactive); in experiment [3] (setting [23]), 106% (inactive); in experiment [3] (setting [24]) it was 99% (active); in experiment [3] (setting [25]) it was 97.6% (active); in experiment [3] (setting [26]), 105% (inactive); in experiment [3] (setting [27]) it was 109% (inactive). Further, the viability is 96.7% (active) in experiment [3] (setting [28]); 97.6% (active) in experiment [3] (setting [29]); 108% (inactive) in experiment [3] (setting [30]); 106% (inactive) in experiment [3] (setting [31]); 93.9% (active) in experiment [3] (setting [32]); 96.4% (active) in experiment [3] (setting [33]). Besides, the viability in experiment [3] (setting [34]) was 103% (inactive); in experiment [3] (setting [35]), 105% (inactive); in experiment [3] (setting [36]), 92.6% (active); in experiment [3] (setting [37]), 92.3% (active); in experiment [3] (setting [38]), 96.2% (active); in experiment [3] (setting [39]) it was 104% (inactive). Moreover, the viability in experiment [3] (setting [40]) was 84.1% (active); in experiment [3] (setting [41]), 82.8% (active).

For the origin of these results see PubChem BioAssay.
